The source of these data is PubChem BioAssay (NCI).

Molecules are shown by their SMILES. This is part of a sample that, as a whole, favours compounds with a hit. Of some 83,000 tested, about 20% had one in any assay.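 Each cell line was grown in a 96-well plate and treated with one concentration of compound for 48 hours. Values below 10 were considered active.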 Values without a mark were called inactive. The source made the active and inactive calls.

Some test systems named below: SR leukemia; RPMI-8226 leukemia; OVCAR-8 ovarian; OVCAR-5 ovarian; OVCAR-4 ovarian; SK-OV-3 ovarian; IGROV1 ovarian; OVCAR-3 ovarian; HS 578T breast; NCI/ADR-RES ovarian.
Assay in all cases: NCI-60 one-dose screen, 48 h (100 = growth as untreated, 0 = no growth, -100 = all killed)
Common to all, as to details: 10 µM unless noted

For the compound `O=[N+]([O-])c1c(O)c(Cl)cc(Cl)c1Cl`, the growth in the test on SR leukemia is 87.9%; in the test with RPMI-8226 leukemia it was 97.9%; in the test with OVCAR-8 ovarian it was 101%; with OVCAR-5 ovarian, 91.6%; in the test with OVCAR-4 ovarian it was 109%; with SK-OV-3 ovarian it was 99.2%. The growth in the test with IGROV1 ovarian was 111%; in the test on OVCAR-3 ovarian it was 111%; with HS 578T breast it was 117%; with NCI/ADR-RES ovarian it was 95.6%.

`C(=C(\C1=NCCN1)n1ccc2ccccc21)/c1ccccc1`: the growth is 95.9% with SR leukemia; 100% with RPMI-8226 leukemia; 97% with OVCAR-8 ovarian; 92.6% with OVCAR-5 ovarian; 103% with OVCAR-4 ovarian; 105% in the test on SK-OV-3 ovarian. Besides, the growth is 93.4% in the test with IGROV1 ovarian, 104% with OVCAR-3 ovarian, 88.6% in the test with HS 578T breast and 97.6% in the test on NCI/ADR-RES ovarian.

Consider `COC12C=C/C(=C(/C(=O)OCCSc3ccnn3C)C(=O)CCCCCCCCC3(OC)C=C/C(=C(/C(=O)OCCSc4ccnn4C)C(=O)CCCCCCCC1)O3)O2`, for which the growth in the test on SR leukemia is -7.77% (active); in the test on RPMI-8226 leukemia it was -8.92% (active); in the test on OVCAR-8 ovarian it was 17.3%; with OVCAR-5 ovarian, 37%; in the test with OVCAR-4 ovarian it was 20.4%; in the test with SK-OV-3 ovarian it was 75.1%. Also, the growth in the test on IGROV1 ovarian is -3.71% (active); in the test with OVCAR-3 ovarian, 5.79% (active); in the test on HS 578T breast, 39.4%; in the test on NCI/ADR-RES ovarian, 25.2%.

In the case of `Cn1cc(-c2nc3c(F)cc4[nH]ncc4c3c3c2CCCC3)c(C(F)(F)F)n1`, the growth in the test on SR leukemia is -30.9% (active); in the test on RPMI-8226 leukemia, -5.82% (active); with OVCAR-8 ovarian it was 39.4%; in the test with OVCAR-5 ovarian, 65%; with OVCAR-4 ovarian it was 73.8%; with SK-OV-3 ovarian, 14.1%. For the same compound, the growth with IGROV1 ovarian is 24%; in the test with OVCAR-3 ovarian, 55.2%; with HS 578T breast, 18%; in the test on NCI/ADR-RES ovarian, 60.2%.

With `CC1(C)N=C(N)N=C(N)N1c1ccc(S(=O)(=O)Nc2nccs2)cc1`, the growth in the test on SR leukemia is 104%; with RPMI-8226 leukemia, 108%; in the test on OVCAR-8 ovarian, 104%; in the test on OVCAR-5 ovarian, 91.9%; in the test with OVCAR-4 ovarian, 104%; with SK-OV-3 ovarian, 102%. Further, the growth in the test with IGROV1 ovarian is 100%; with OVCAR-3 ovarian, 107%; with HS 578T breast it was 103%; with NCI/ADR-RES ovarian, 106%.

Regarding `O=S(Nc1ccccc1)c1ccc(Cl)cc1` (stereo not given), the growth with SR leukemia was 78.8%; in the test with RPMI-8226 leukemia, 99.3%; in the test on OVCAR-8 ovarian it was 100%; in the test with OVCAR-5 ovarian it was 109%; in the test with OVCAR-4 ovarian, 95.5%; in the test with SK-OV-3 ovarian, 109%. Besides, the growth is 105% with IGROV1 ovarian, 112% with OVCAR-3 ovarian, 84.6% with HS 578T breast and 106% in the test with NCI/ADR-RES ovarian.

For `Clc1ccc(-c2nc(C(Cl)Cl)nc3cc(-c4ccccc4)nn23)cc1`, the growth in the test on SR leukemia was 10.4%; with RPMI-8226 leukemia it was 38.5%; in the test with OVCAR-8 ovarian, 29.8%; in the test on OVCAR-5 ovarian, 17%; in the test with OVCAR-4 ovarian, -7.63% (active); with SK-OV-3 ovarian it was 18.6%. The growth in the test on IGROV1 ovarian is 54.8%; in the test with OVCAR-3 ovarian it was -10.2% (active); in the test on HS 578T breast it was -4.46% (active); in the test on NCI/ADR-RES ovarian, 19.7%.

As to `COc1ccc(/C=C/C(c2cc(OC)c(OC)c(OC)c2)n2cncn2)cc1O` (stereo not given), the growth with SR leukemia was 5.67% (active); with RPMI-8226 leukemia it was 19.9%; in the test on OVCAR-8 ovarian it was 16%; in the test on OVCAR-5 ovarian, 86.5%; with OVCAR-4 ovarian, 83.5%; in the test on SK-OV-3 ovarian, 12.7%. Also, the growth with IGROV1 ovarian is 50.5%; with OVCAR-3 ovarian, 15.7%; in the test with HS 578T breast it was 28.5%; in the test with NCI/ADR-RES ovarian, 10.8%.

Regarding `CCSc1ccnc(N)n1`, the growth with SR leukemia is 153%; in the test with RPMI-8226 leukemia it was 114%; in the test on OVCAR-8 ovarian, 108%; in the test with OVCAR-5 ovarian it was 104%; with OVCAR-4 ovarian it was 111%; in the test with SK-OV-3 ovarian it was 110%. The growth in the test with IGROV1 ovarian was 96.7%; with OVCAR-3 ovarian, 97.3%; in the test on HS 578T breast it was 117%; in the test on NCI/ADR-RES ovarian, 109%.

Turning to `O=C(Nc1nc(Cl)nc(Nc2ccc(N3CCOCC3=O)cc2)n1)c1ccc(Cl)s1`, the growth with SR leukemia was 7.06% (active); in the test with RPMI-8226 leukemia, 90.3%; in the test on OVCAR-8 ovarian it was 87.6%; in the test on OVCAR-5 ovarian, 99%; in the test with OVCAR-4 ovarian it was 102%; in the test with SK-OV-3 ovarian, 99%. In addition, the growth in the test on IGROV1 ovarian was 72.6%; with OVCAR-3 ovarian it was 102%; in the test on HS 578T breast, 89.8%; in the test with NCI/ADR-RES ovarian, 99%.

For the compound `NC(=O)c1ccccc1OCC(=O)Nc1ccc(Cl)c(Cl)c1`, the growth in the test with SR leukemia is 71.4%; with RPMI-8226 leukemia, 66.5%; in the test with OVCAR-8 ovarian it was 91.9%; in the test with OVCAR-5 ovarian, 119%; in the test with OVCAR-4 ovarian it was 96.5%; in the test on SK-OV-3 ovarian, 96.9%. Moreover, the growth is 84.2% in the test on IGROV1 ovarian, 95.4% in the test on OVCAR-3 ovarian, 98.7% with HS 578T breast and 107% with NCI/ADR-RES ovarian.

As to `COc1ccc2c(c1)oc1c(C)c3c(c(C)c12)C(=O)N(CCOS(C)(=O)=O)C3=O`, the growth is 65.8% with SR leukemia; 94% with RPMI-8226 leukemia; 103% with OVCAR-8 ovarian; 91.6% in the test on OVCAR-5 ovarian; 100% in the test on OVCAR-4 ovarian; 120% with SK-OV-3 ovarian. For the same compound, the growth with IGROV1 ovarian was 88.4%; with OVCAR-3 ovarian, 118%; in the test on HS 578T breast it was 109%; in the test with NCI/ADR-RES ovarian it was 97.7%.

Turning to `Cc1ncc(C(=O)Nc2ccc(CN3CCN(C)CC3)c(C(F)(F)F)c2)cc1C#Cc1cnc(N)c2ccc(C#N)cc12`, the growth is 4.87% (active) in the test with SR leukemia; 7.42% (active) in the test on RPMI-8226 leukemia; 3.22% (active) in the test with OVCAR-8 ovarian; -24.7% (active) with OVCAR-5 ovarian; -7.66% (active) in the test with OVCAR-4 ovarian; -14.6% (active) with SK-OV-3 ovarian. Further, the growth with IGROV1 ovarian was -43.9% (active); in the test with OVCAR-3 ovarian it was 25%; with HS 578T breast, -8.89% (active); in the test on NCI/ADR-RES ovarian it was 39%.
